# According to ChEMBL document CHEMBL4513146, “CO-ADD screening of Karazin Kharkiv National University (Ukraine) compounds”:
# Results with a measured potency or affinity are listed apart.
# What was measured:
# Staphylococcus aureus = settings: Concentration 32 ug.mL-1;; ASSAY_TEST Inhibition of Bacterial Growth; detection method Absorption (OD600); MEDIA CAMHB; plate type 384well; NBS; CORNING #3640; time 18 hr
# Escherichia coli = settings: Concentration 32 ug.mL-1;; ASSAY_TEST Inhibition of Bacterial Growth; detection method Absorption (OD600); MEDIA CAMHB; plate type 384well; NBS; CORNING #3640; time 18 hr
SMILES,Inhibition (Staphylococcus aureus),Inhibition (Escherichia coli)
Cc1cccc(Oc2nccn3c(=O)n(CC(=O)NCCCc4ccccc4)nc23)c1C,9.48%,-1.44%
COc1ccc(-n2ccn3c(-c4cccc([N+](=O)[O-])c4)nnc3c2=O)cc1,3.65%,-6.72%
Cc1ccc(-c2nc(CSc3nc4ccccc4n4c(C(C)C)nnc34)c(C)o2)cc1,-8.56%,-6.52%
COc1ccccc1-n1ccn2c(SCC(=O)Nc3ccc(C)cc3Cl)nnc2c1=O,8.71%,-9.42%
Cc1ccc(Oc2nccn3c(=O)n(CC(=O)Nc4ccc(C)cc4Cl)nc23)cc1,6.09%,0.24%
O=C(CSc1nc2ccccc2n2cnnc12)NCc1ccccc1Cl,1.47%,-4.49%
Cc1ccc(NC(=O)Cn2nc3c(N4CCOCC4)nccn3c2=O)cc1Cl,10.97%,1.83%
COC(=O)c1cccc(NC(=O)Cn2nc3c(SCc4ccc(Cl)cc4)nccn3c2=O)c1,6.19%,-8.47%
Cc1ccccc1CSc1nnc2c(=O)n(-c3ccc(F)cc3)ccn12,16.33%,-5.51%
CC(C)c1ccc(NC(=O)Cn2nc3c(SCc4ccccc4)nccn3c2=O)cc1,1.97%,-7.26%
O=C(NCc1ccccc1)c1ccc2nn(CC(=O)N3CCN(c4ccc(F)cc4)CC3)c(=O)n2c1,4.28%,-2.47%
COc1cccc(-n2ccn3c(SCc4c(F)cccc4Cl)nnc3c2=O)c1,2.96%,-9.46%
O=C(Cn1nc2c(SCc3ccccc3)nccn2c1=O)NC1CCCC1,-2.71%,0.2%
O=C(Cn1nc2c3cc(-c4ccc(F)cc4)nn3ccn2c1=O)N1CCN(c2ccccc2F)CC1,-6.33%,3.42%
O=C(Cn1nc2c(N3CCOCC3)nccn2c1=O)Nc1ccccc1Br,17.91%,6.7%
CCOc1ccc(-n2ccn3c(SCC(=O)Nc4cccc(CC)c4)nnc3c2=O)cc1,-2.86%,-8.29%

SMILES,Inhibition (Staphylococcus aureus),Inhibition (Escherichia coli)
CCCn1c(=O)c2sccc2n2c(=O)n(CC(=O)c3ccc(OC)c(OC)c3)nc12,7.14%,-1.62%
Cc1ccc(NC(=O)Cn2nc3c4cc(-c5ccc(C)c(C)c5)nn4ccn3c2=O)c(Cl)c1,9.28%,-1.41%
COc1ccc(NC(=O)Cn2nc3c(N4CCOCC4)nccn3c2=O)c(OC)c1,14.25%,-1.5%
Cc1ccc(-c2cc3c4nn(CC(=O)Nc5ccccc5F)c(=O)n4ccn3n2)cc1C,-4%,-9.57%
O=C(Cn1nc2nc(Nc3ccc(F)cc3)ccn2c1=O)Nc1cc(F)ccc1F,11.9%,-2.67%
COc1ccc(NC(=O)c2ccc3nn(CC(=O)Nc4ccccc4C(F)(F)F)c(=O)n3c2)cc1,9.89%,-3.73%
Cc1ccc(NC(=O)CSc2nc3ccccc3n3c(C)nnc23)cc1C,-20.91%,-12.4%
Cc1ccc(-c2ccc3nnc(CCC(=O)NCc4ccc(Br)cc4)n3n2)cc1,14.28%,0.41%
Cc1ccccc1Oc1nccn2c(=O)n(CC(=O)Nc3ccc(C(C)C)cc3)nc12,-1.76%,-10.99%
COc1ccccc1N1CCN(C(=O)Cn2nc3ccc(-c4ccccc4)nn3c2=O)CC1,-11.69%,-1.16%
COc1ccccc1-n1ccn2c(SCc3ccccc3C)nnc2c1=O,16.46%,-2.58%
Cc1ccc(NC(=O)Cn2nc3ccc(C(=O)NCc4ccccc4)cn3c2=O)c(Br)c1,-7.88%,-9.76%
O=c1c2nnc(SCc3ccccc3Cl)n2ccn1-c1ccc(F)cc1,8.27%,-4.39%
Cc1ccc(-n2ccn3c(=O)n(Cc4cccc(Cl)c4)nc3c2=O)cc1C,7.38%,0.11%
COc1ccc(CNC(=O)CSc2nnc3c4cc(-c5ccc(C)cc5)nn4ccn23)cc1OC,5.65%,-0.16%
COc1cccc(Cn2nc3ccc(-c4ccccc4)nn3c2=O)c1,13.4%,-1.58%
